# Measured values as given in PubChem BioAssay (NCATS).
# “And” between values parts separate entries of the source, which are not always exact repeats. Identical values can stand only once. Results filed as inconclusive are left out. Where a structure was tested more than once in an assay, its records may differ in their call. Values without a mark were called inactive. The source made the active and inactive calls. The call rests on the fitted dose curve; in most records, active means well fitted curve in the direction sought with a large enough effect; inconclusive means small, poorly fitted or top-dose-only effect, or another doubt; inactive means no such curve, though single readings can be large; an effect the other way counts as inactive or inconclusive.
# Key:
# [1] = system: CRL-7250; experiment: Cytotoxic Profiling of Annotated Libraries Using Quantitative High-Throughput Screening (AID 1296008); conditions: Five cell lines viability, CellTiter-Glo ATP luminescence, 48-72 h; max response: stronger effect = lower value; further: nearly all actives have a fitted effect of over 60% in size
# Procedure, shortened: (§1)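 Compounds were pin-transferred onto cells and incubated 48 or 72 hr at 37 degree Celsius, 95% humidity. CellTiter-Glo was added, plates sat 10 min at room temperature, then ATP-coupled luminescence was imaged as the viability read-out.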
# [2] = system: HaCat; experiment: as above; conditions: Five cell lines viability, CellTiter-Glo ATP luminescence, 48-72 h; max response: stronger effect = lower value
# Procedure, shortened: as §1
# [3] = system: KB-3-1; experiment: as above; conditions: Five cell lines viability, CellTiter-Glo ATP luminescence, 48-72 h; max response: stronger effect = lower value
# Procedure, shortened: as §1
# [4] = system: MCC-13; experiment: qHTS assay to identify novel small-molecules to repurpose for Merkel cell carcinoma treatment (AID 1296009); conditions: MCC and control cell lines, CellTiter-Glo viability, 72 h; series mostly up to 46 µM; further: nearly all actives have a fitted effect of over 60% in size
# Procedure, shortened: (§2)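 Luminescence from CellTiter-Glo, read 10 min after addition at room temperature, reported viability following a 72 hr, 37 degree celsius treatment with NPC or MIPE compounds in titration; values normalized to plate controls.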
# [5] = system: MCC-26; experiment: as above; conditions: MCC and control cell lines, CellTiter-Glo viability, 72 h; series mostly up to 46 µM
# Procedure, shortened: as §2
# [6] = system: MKL-2; experiment: as above; conditions: MCC and control cell lines, CellTiter-Glo viability, 72 h; series mostly up to 46 µM
# Procedure, shortened: as §2
# [7] = system: C33A; experiment: Primary qHTS to identify gynecologic anti-cancer compounds using libraries of approved drugs and bioactive compounds (AID 1345084); conditions: Gynecologic cancer cell panel viability, ATPlite luminescence, 48 h; series mostly up to 57.5 µM; further: nearly all actives have a fitted effect of over 55% in size
# Procedure, shortened: (§3)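 Cells, 1,000 per well, plated 16 h, then exposed 48 h at 37 C to compounds. Viability by ATPlite luminescence after 15 min at room temperature.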
# [8] = system: CASKI; experiment: as above; conditions: Gynecologic cancer cell panel viability, ATPlite luminescence, 48 h; series mostly up to 57.5 µM
# Procedure, shortened: as §3
# [9] = system: Es-2; experiment: as above; conditions: Gynecologic cancer cell panel viability, ATPlite luminescence, 48 h; series mostly up to 57.5 µM
# Procedure, shortened: as §3
# [10] = system: HeLa; experiment: as above; conditions: Gynecologic cancer cell panel viability, ATPlite luminescence, 48 h; series mostly up to 57.5 µM
# Procedure, shortened: as §3
# [11] = system: Hek293T; experiment: as above; conditions: Gynecologic cancer cell panel viability, ATPlite luminescence, 48 h, control line for the selectivity index; series mostly up to 57.5 µM
# Procedure, shortened: as §3
# [12] = system: NIH3T3; experiment: Cytotoxic Profiling of Annotated Libraries Using Quantitative High-Throughput Screening (AID 1296008); conditions: Five cell lines viability, CellTiter-Glo ATP luminescence, 48-72 h; max response: stronger effect = lower value; further: nearly all actives have a fitted effect of over 60% in size
# Procedure, shortened: as §1
# [13] = system: UISO; experiment: qHTS assay to identify novel small-molecules to repurpose for Merkel cell carcinoma treatment (AID 1296009); conditions: MCC and control cell lines, CellTiter-Glo viability, 72 h; series mostly up to 46 µM; further: nearly all actives have a fitted effect of over 60% in size
# Procedure, shortened: as §2
# [14] = system: MKL-1; experiment: as above; conditions: MCC and control cell lines, CellTiter-Glo viability, 72 h; series mostly up to 46 µM
# Procedure, shortened: as §2
# [15] = system: WaGa; experiment: as above; conditions: MCC and control cell lines, CellTiter-Glo viability, 72 h; series mostly up to 46 µM
# Procedure, shortened: as §2
# [16] = system: CAOV3; experiment: Primary qHTS to identify gynecologic anti-cancer compounds using libraries of approved drugs and bioactive compounds (AID 1345084); conditions: Gynecologic cancer cell panel viability, ATPlite luminescence, 48 h; series mostly up to 57.5 µM; further: nearly all actives have a fitted effect of over 55% in size
# Procedure, shortened: as §3
# [17] = system: HEK293; experiment: Cytotoxic Profiling of Annotated Libraries Using Quantitative High-Throughput Screening (AID 1296008); conditions: Five cell lines viability, CellTiter-Glo ATP luminescence, 48-72 h; max response: stronger effect = lower value; further: nearly all actives have a fitted effect of over 60% in size
# Procedure, shortened: as §1
# [18] = system: HACAT; experiment: qHTS assay to identify novel small-molecules to repurpose for Merkel cell carcinoma treatment (AID 1296009); conditions: MCC and control cell lines, CellTiter-Glo viability, 72 h; series mostly up to 44.8 µM; further: nearly all actives have a fitted effect of over 60% in size
# Procedure, shortened: as §2
# On the % scale 0 is the no-effect control and ±100 the full control effect; potency means the concentration at half of the fitted maximal effect.
smiles,measurement,setting,value
O=C(O)C1(Cc2cccc(Nc3nccs3)n2)CCC(Oc2cccc(Cl)c2F)CC1 (centres undefined),max response,[1],-5.96% and -3.26%
same,Potency,[2],5.26 µM (active) and 4.61 µM (active)
same,Potency,[3],2.35 µM (active)
same,Potency,[4],10.5 µM (active)
same,Potency,[5],inactive
same,Potency,[6],inactive
same,Potency,[7],inactive
same,Potency,[8],inactive
same,Potency,[9],inactive
same,Potency,[10],6.31 µM (active)
same,Potency,[11],inactive
CNC(=O)c1ccccc1Nc1nc(Nc2ccc(N3CCOCC3)cc2OC)ncc1Cl,Potency,[1],7.43 µM (active) and 4.11 µM (active)
same,Potency,[2],2.96 µM (active) and 2.31 µM (active)
same,Potency,[3],2.64 µM (active) and 1.3 µM (active)
same,Potency,[12],1.05 µM (active)
same,Potency,[6],inactive
same,Potency,[13],1.48 µM (active)
same,Potency,[8],10 µM (active)
same,Potency,[10],5.01 µM (active)
CCC(=C(c1ccccc1)c1ccc(OCCN(C)C)cc1)c1ccccc1,max response,[1],3.45%
same,max response,[2],2.08%
same,max response,[3],-16.9%
same,max response,[12],1.38%
same,Potency,[4],inactive
same,Potency,[5],inactive
CCCCCN(CCC12CC3CC(CC(C3)C1)C2)C(=O)NCCCc1ccncc1,max response,[1],-19%
same,max response,[2],-32%
same,max response,[12],-9.34%
same,Potency,[4],inactive
same,Potency,[5],inactive
same,Potency,[14],inactive
same,Potency,[6],inactive
same,Potency,[13],inactive
same,Potency,[15],inactive
same,Potency,[7],inactive
same,Potency,[16],inactive
same,Potency,[8],inactive
same,Potency,[9],inactive
same,Potency,[10],inactive
same,Potency,[11],inactive
CNC(=O)c1c(F)cccc1Nc1nc(Nc2cc3c(cc2OC)CCN3C(=O)CN(C)C)nc2[nH]ccc12,Potency,[17],4.18 µM (active) and 13 µM (active)
same,Potency,[2],18.4 µM (active)
same,outcome,[2],inactive
same,Potency,[12],7.31 µM (active)
same,Potency,[18],inactive
same,Potency,[5],23.5 µM (active)
same,Potency,[14],18.7 µM (active)
same,Potency,[6],5.9 µM (active)
same,Potency,[13],5.9 µM (active)
same,Potency,[15],18.7 µM (active)
same,Potency,[7],inactive
same,Potency,[8],inactive
same,Potency,[9],inactive
same,Potency,[10],inactive
same,Potency,[11],inactive
Cc1ccc(C(=O)Nc2cccc(C(F)(F)F)c2)cc1-c1ccc2nc(NCCN3CCOCC3)ncc2c1,Potency,[1],4.18 µM (active) and 7.31 µM (active)
same,Potency,[2],6.51 µM (active)
same,Potency,[3],16.6 µM (active)
same,Potency,[12],10.5 µM (active) and 18.4 µM (active)
same,Potency,[4],11.8 µM (active)
same,Potency,[6],inactive
same,Potency,[15],inactive
same,Potency,[8],14.1 µM (active)
same,Potency,[9],11.2 µM (active)
same,Potency,[10],11.2 µM (active)
same,Potency,[11],inactive
COc1cc2c(Nc3ccc(NC(=O)c4ccccc4)cc3)ncnc2cc1OCCCN1CCOCC1,max response,[1],5%
same,Potency,[2],7.31 µM (active)
same,max response,[3],-17.8%
same,Potency,[12],14.6 µM (active)
same,Potency,[4],inactive
same,Potency,[6],inactive
same,Potency,[13],inactive
same,Potency,[7],25.1 µM (active)
same,Potency,[9],inactive
same,Potency,[11],inactive
C1=CCOCc2cc(ccc2OCCN2CCCC2)Nc2nccc(n2)-c2cccc(c2)OCC1,Potency,[1],8.33 µM (active)
same,Potency,[2],4.69 µM (active)
same,Potency,[3],2.96 µM (active)
same,Potency,[12],7.43 µM (active)
same,Potency,[5],9.35 µM (active)
same,Potency,[6],11.8 µM (active)
same,Potency,[13],11.8 µM (active)
same,Potency,[15],9.35 µM (active)
CC1(C)CCC(c2ccc(Cl)cc2)=C(CN2CCN(c3ccc(C(=O)NS(=O)(=O)c4ccc(N[C@H](CCN5CCOCC5)CSc5ccccc5)c(S(=O)(=O)C(F)(F)F)c4)cc3)CC2)C1,max response,[1],3.93%
same,max response,[3],-2.09%
same,Potency,[4],inactive
same,Potency,[5],inactive
same,Potency,[14],0.418 µM (active)
same,Potency,[6],0.264 µM (active)
same,Potency,[13],inactive
same,Potency,[15],0.118 µM (active)
same,Potency,[16],12.6 µM (active)
same,Potency,[8],14.1 µM (active)
same,Potency,[9],inactive
COc1ccc(CC2c3cc(OC)c(OC)cc3CC[N+]2(C)CCC(=O)OCCCCCOC(=O)CC[N+]2(C)CCc3cc(OC)c(OC)cc3C2Cc2ccc(OC)c(OC)c2)cc1OC (centres undefined),max response,[1],-0.557%
same,max response,[2],3.6%
same,max response,[3],4.25% and 0.363%
same,max response,[12],-6.84%
same,"activity change, negative = cytotoxicity",[4],-6.08% [at 9.22 µM]
same,"activity change, negative = cytotoxicity",[5],2.59% [at 9.22 µM]
same,"activity change, negative = cytotoxicity",[14],-7.93% [at 9.22 µM]
same,"activity change, negative = cytotoxicity",[6],-23.6% [at 9.22 µM]
same,"activity change, negative = cytotoxicity",[13],-1.41% [at 9.22 µM]
same,"activity change, negative = cytotoxicity",[15],-8.88% [at 9.22 µM]
CC[C@H](CO)Nc1nc(NCc2ccccc2)c2ncn(C(C)C)c2n1,Potency,[1],26.4 µM (active)
same,max response,[12],-26.8%
same,Potency,[4],inactive
same,Potency,[5],inactive
same,Potency,[14],inactive
same,Potency,[6],inactive
same,Potency,[15],inactive
O=C(C=Cc1cccc(S(=O)(=O)Nc2ccccc2)c1)NO,Potency,[1],21.5 µM (active)
same,Potency,[2],15.2 µM (active)
same,Potency,[3],6.05 µM (active)
same,Potency,[12],10.8 µM (active)
same,Potency,[14],7.62 µM (active)
same,Potency,[6],3.4 µM (active)
same,Potency,[13],34 µM (active)
same,Potency,[15],3.03 µM (active)
Cn1c2cc(S(C)=O)sc2c2cnn(Cc3cccc(N)c3)c(=O)c21 (centres undefined),max response,[1],0.238%
same,max response,[2],-2.01%
same,max response,[3],-13.5%
same,max response,[12],-11.6%
same,Potency,[4],inactive
same,Potency,[5],inactive
same,Potency,[14],inactive
same,Potency,[6],inactive
same,Potency,[15],inactive
